Compounds with a hit are over-represented: about 3.7% of the library has one in this group of screens.
Tau fluor cs = counter-screen for tau fibril formation inhibitors; tau K18 P301L Alexa594 fluorescence, heparin fibrillization; hit rate 0.93% among 280,000; Potency, µM (doses to about 57.7 µM), without a hit: at the top dose activity change, negative = decrease; AID 1463; further: on the % scale 0 is the no-effect control and ±100 the full control effect; nearly all actives have a fitted effect of over 55% in size
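Human K18 P301L tau (15 uM unlabeled plus 0.24 uM Alexa 594-labeled, final) in 100 mM sodium acetate pH 7 was mixed with compound and 20 uM heparin and incubated 6 hr at 37 C.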
Tau ThT inhib = inhibitors of human tau fibril formation, thioflavin T binding; recombinant tau K18 P301L, heparin-induced fibrillization, ThT fluorescence; hit rate 2.1% among 270,000; Potency, µM (titrated, usually from 57.4 µM), for the others: at the highest dose activity, negative = inhibition, hits mostly inhibitors; P10636; further: on the % scale 0 is the no-effect control and ±100 the full control effect; nearly all actives have a fitted effect of over 55% in size
Target sequence (P10636 561-689 P618L limits assumed): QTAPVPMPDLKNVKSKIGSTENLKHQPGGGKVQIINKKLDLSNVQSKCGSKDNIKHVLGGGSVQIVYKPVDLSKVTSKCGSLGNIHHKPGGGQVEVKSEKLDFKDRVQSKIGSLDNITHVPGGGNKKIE
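Heparin-induced (20 uM) aggregation of recombinant human K18 P301L tau, 15 uM unlabeled with 0.24 uM labeled, pH 7 acetate buffer, 6 hr at 37 C with compound. Fibrils quantified by 30 uM ThT fluorescence after 1 hr ambient incubation.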
HTT cytoprotect = cytoprotection in Huntington HTT-Q103 PC12 cell model; PC12 HTT-Q103 induced, cytoprotection, ATP luminescence, 40 h; AID 1471; Potency, µM (top dose mostly 56.4 µM), for the others: cytoprotection (ATP increase), most hits filed as activators; hit rate 0.14% among 230,000; further: % of control where 0% means no effect; nearly all actives have a fitted effect of over 45% in size
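Compounds added alongside 100 nM tebufenozide, which induces toxic Q103 huntingtin exon 1-GFP in stable PC12 cells; surviving cells quantified by luminescent ATP measurement. Medium: phenol red-free DMEM, 5% equine and 5% calf serum.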
HTT aggregate = reduces HttQ103-GFP aggregates in PC12 cells; PC12 HttQ103-GFP aggregates, Acumen cytometry, 40 h; Potency, µM (doses to about 46.1 µM), inactives show at the highest dose activity change, negative = inhibition, usual class: inhibitors; hit rate 1.1% among 220,000; further: on the % scale 0 is the no-effect control and ±100 the full control effect; nearly all actives have a fitted effect of over 60% in size
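Read-out: GFP aggregate count by laser scanning cytometer (488 nm excitation, 500-530 nm emission, 1–25 µm objects >6 SD above background). Cells: PC12, inducible HTTex1-Q103-GFP, 100 nM tebufenozide; compounds titrated.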
Tau FP inhib = inhibitors of human tau fibril formation. P10636. K18 P301L tau heparin fibrillization, Alexa594 FP, 6 h. Potency, µM (doses to about 57.7 µM), inactives show at the top dose activity, negative = inhibition, most hits filed as inhibitors. hit rate 0.39% among 280,000; further: on the % scale 0 is the no-effect control and ±100 the full control effect; nearly all actives have a fitted effect of over 55% in size
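Heparin (20 uM) drove fibril formation of recombinant tau K18 P301L, 15 uM unlabeled with 0.24 uM Alexa 594 label, for 6 hr at 37 C in 100 mM sodium acetate pH 7. Fluorescence polarization (555/632 nm) read 1 hr after 30 uM ThT.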
* = called active by the depositor; ? = inconclusive; . = no result shown; [ ] = remark or other dose. The call rests on the fitted dose curve; in most records, active means well fitted curve in the direction sought with a large enough effect; inconclusive means small, poorly fitted or top-dose-only effect, or another doubt; inactive means no such curve, though single readings can be large; an effect the other way counts as inactive or inconclusive. Potency means the concentration at half of the fitted maximal effect.

SMILES	Tau fluor cs	Tau ThT inhib	HTT cytoprotect	HTT aggregate	Tau FP inhib
CC(C)n1c(=O)[nH][nH]c1=S	-26%	28µM*	0%[10 µM]	-7%[9.22 µM]	?
COC(=O)c1c(SCC(=O)Nc2cc(F)ccc2F)[nH]c2ccc(C)cc2c1=O	?	7.1µM*	.	.	-3%
Fc1ccccc1NC(=S)Nc1cccc2cnccc12	-16%	?	3%[10 µM]	-10%[9.22 µM]	?
COC(=O)c1nn(-c2ccc(OC)cc2)c(=O)cc1NN	-14%	14µM*	.	2%	?
Fc1ccc2nc(Nc3nc4cc5c(cc4s3)OCO5)sc2c1	3.5µM*[quencher]	?	-2%[10 µM]	-3%	?
O=C(Nc1cccnc1)Nc1ccccc1Cl	-4%	0%	0.79µM*	.	0%
CCOc1ccc(/C=C2/SC(=S)N(C(C(=O)O)c3ccccc3)C2=O)cc1OCC (stereo not given)	-35%	16µM*	42%[10 µM]	3%	?
CCOC(=O)c1cccc(NS(=O)(=O)c2ccc3[nH]c4c(c3c2)CCCC4)c1	10µM*[quencher]	-1%	.	.	-2%
CCC1CN(C(=O)N2CCC(C(=O)N3CCN(c4cc(C)ccc4C)CC3)CC2)c2ccccc2O1 (stereo not given)	?	-9%	.	.	15%
Cc1cccc(NC(=O)C2CCN(S(=O)(=O)c3ccc4[nH]c5c(c4c3)CCCCC5)CC2)c1	?	7%	.	.	-4%
Cc1ccc(NC(=O)CCn2cnc3onc(-c4ccc(F)cc4)c3c2=O)c(Br)c1	-29%	0%	.	.	?
COC(=O)c1c(C)n(-c2ccccc2)c2ccc(O)cc12	-29%	?	-25%	-21%	-10%
Nc1cc(S(=O)(=O)O)ccc1O	.	.	-5%	.	.
CCOC(=O)c1ccccc1NC(=O)c1cnc(N2CCOCC2)c2ccccc12	-16%	-7%	.	.	2%
Cc1noc(Cn2c(=O)c3ccccc3n(CC(=O)Nc3ccc(C(C)C)cc3)c2=O)n1	?	-13%	.	.	-10%
COc1ccc(NC(=O)NC(C)(C(F)(F)F)C(F)(F)F)cc1	-4%	-7%	6%	2%	5%
Oc1ccc2ccccc2c1CNc1cnc2ccccc2c1	?	?	-15%	?	-3%
CC(C)CCCC(C)C1CC(=O)C2=C3CCC4CC(O)CCC4(C)C3CCC21C (stereo not given)	.	.	-15%	32%	.
Nc1nc2ccc([N+](=O)[O-])c(N)c2s1	?	11µM*	-20%	-14%	?
COc1cc2c(cc1OC)CN(Cc1nc3ccsc3c(=O)[nH]1)CC2	-11%	?	23%[10 µM]	4µM*	-3%
Cc1[nH][nH]c(=O)c1C(c1c(C)[nH][nH]c1=O)c1cn(Cc2ccc(Cl)c(Cl)c2)c2ccccc12	?	10µM*	-21%[10 µM]	-6%	?
O=C(OCn1ncc(Cl)c(Cl)c1=O)c1ccc(C(F)(F)F)cc1	-12%	32µM*	-69%	?	-13%
c1ccc2c(c1)CCN(c1ncnc3c1[nH]c1ccccc13)C2	?	?	-72%	11µM*	?
COc1ccc(NC(=S)Nc2ccc(N)c([N+](=O)[O-])c2)cc1	?	16µM*	-11%	?	3%
Cc1cc(Nc2cccc(F)c2)nc(-c2ccccc2O)n1	?	-9%	-21%	25µM*	11µM*
SMILES	Tau fluor cs	Tau ThT inhib	HTT cytoprotect	HTT aggregate	Tau FP inhib
NC(=O)CS(=O)(=O)c1nc2ccccc2n1Cc1ccccc1F	3%	0%	25µM*	16%	-9%
Cc1ccccc1Nc1c(-c2ccc(N3CCOCC3)cc2)nc2ccc(Cl)cn12	?	?	.	.	5%
CN(C)c1ccc(C(=O)OCC(=O)NC2CCCCCC2)cc1	-12%	-15%	-24%	-22%	6%
CCOc1ccc2c(c1)C(=O)c1cc(OCC(=O)O)ccc1-2	-27%	11µM*	-24%[10 µM]	0%[9.22 µM]	-6%
Cc1ccc(C)c(CSCC(=O)NCc2cccs2)c1	-10%	-14%	3.5µM*	7%	2%
CCOc1ccc(NC(=O)Cn2c(=O)n(Cc3ccco3)c(=O)c3ccc(C(=O)NC4CCCC4)cc32)cc1	?	2%	.	.	16µM*
COc1cc2c(cc1NC(=O)C(C)Sc1ccc(NC(C)=O)cc1)oc1ccccc12 (stereo not given)	?	-1%	-22%[1.9 µM]	-31%	?
COc1cc(/C=C2\SC(=O)N(c3cccc(Cl)c3)C2=O)cc([N+](=O)[O-])c1O	?	8.9µM*	15%[10 µM]	18%[9.22 µM]	2%
C(=N\Nc1nc2ccccc2[nH]1)/c1ccc2c(c1)OCO2	?	7.9µM*	-70%	-23%	13%
COc1ccc(-c2nnc(SCC(=O)Nc3cc(OC)ccc3OC)nc2-c2ccc(OC)cc2)cc1	?	?	.	.	-12%
NNC(=O)c1cc(-c2cccs2)nc2ccccc12	-16%	4%	12%[10 µM]	-7%[9.22 µM]	-2%
Cc1cc(C)c2nc(NNC(=O)c3cc(=O)c4ccccc4o3)sc2c1	?	5µM*	12%[10 µM]	-5%[9.22 µM]	-10%
CN(N=O)c1ccc(/C=C\c2ccnc3ccccc23)cc1	.	.	-6%[10 µM]	.	.
CC(OC(=O)CCc1c[nH]c2ccccc12)C(=O)c1ccccc1 (stereo not given)	11µM*[quencher]	?	8%[10 µM]	-8%[9.22 µM]	5%
CC1=C(C(=O)N(C)C)C(c2cccs2)NC(=O)N1 (stereo not given)	1%	-15%	21%[10 µM]	6%	6%
CC/C(=C(\c1ccccc1)c1ccc(OCCN(C)C)cc1)c1ccc(O)cc1	.	.	-86%	.	.
COCCn1c(=O)c(-c2ccc(F)cc2)nc2cnc(OCc3ccccc3)nc21	.	.	6%	.	.
Cc1ccccc1NC(=S)NCCc1ccccc1	2%	7%	-36%[0.074 µM]	11%	0%
CCCCC[n+]1ccn(C2=C([O-])c3ccccc3C(=O)/C2=N\S(=O)(=O)c2ccccc2)c1	-24%	?	-99%	?	-4%
Cc1ccc(NC(=O)c2ccc(CSc3ccccn3)cc2)c(O)c1	18µM*[quencher]	?	14%[10 µM]	21%[9.22 µM]	19%
O=C(Nc1nc2c(F)cc(F)cc2s1)c1ccc(S(=O)(=O)N2CCc3ccccc32)cc1	-21%	-2%	.	.	14µM*
COc1ccc(CNC(=O)COC(=O)Cc2ccc(Cl)cc2Cl)cc1	-3%	-1%	-87%[1.9 µM]	0.56µM*	0%
CCN(CC)S(=O)(=O)c1ccc2[nH]cc(C(=O)NCCC3=CCCCC3)c(=O)c2c1	?	7%	-80%	10µM*	11µM*
CC1(C)Cc2c(sc3nc(-c4ccccc4)n(N)c(=O)c23)CO1	-6%	-4%	-17%	-29%	5%

Screens (PubChem)
